From PubChem BioAssay
Calls of active or inactive are those of the source.

Columns and labels:
Albumin (Bos taurus) = Albumin (Bos taurus) (UniProt P02769); experiment: compounds binding labelled BSA control protein – biochemical, small-molecule microarray, Alexa647 label, 635/667 nm fluorescence, artefact control for SMM control protein annotation, profiling panel (AID 1118); details: BSA-A647 binding, fluorescence 635 nm, higher = more signal;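 also: score merges 667 nm emission intensity and signal-to-noise per printed compound spot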
[1] = probe aXIP binding to arrayed compounds – biochemical, NeuroSMM set, 635/667 nm fluorescence, primary screen (AID 1119); details: small-molecule microarray, higher = more signal, called active from +8 up or from −8 down;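 also: probe is the protein aXip251-270 applied at 1 µg/mL to compound-printed slides; binding of probe to printed compounds measured as 667 nm fluorescence plus signal to noise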
[2] = probe aNOTCH3 binding on compound microarray – biochemical, small-molecule microarray, 635/667 nm fluorescence, primary screen (AID 1120); details: higher = more signal;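 also: probe is a biotin-tagged antibody raised against NOTCH3 rather than NOTCH3 protein; score merges spot fluorescence near 667 nm with spot signal to noise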
[3] = probe aNOTCH2 binding on compound microarray – biochemical, small-molecule microarray, 635/667 nm fluorescence, primary screen (AID 1121); details: higher = more signal;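 also: score merges feature fluorescence read at 667 nm with its signal to noise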
[4] = molecular target: Carbonic anhydrase 2 (Homo sapiens) (UniProt P00918); experiment: compounds binding carbonic anhydrase 2 – biochemical, small-molecule microarray, Alexa647-labelled CAII, profiling panel (AID 1122); details: CAII-A647 binding fluorescence, higher = more signal
[5] = COS7 lysate on small-molecule microarray, probe aHis, 635 nm (AID 1123); details: COS7 cell lysate, fluorescence, higher = more signal;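 also: z-score combines 667nm fluorescence intensity with signal-to-noise per printed compound spot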
[6] = probe aLAP1 signal on lysate-treated microarray – cell lysate, small-molecule microarray, COS7 lysate, primary screen (AID 1124); details: probe aLAP1, fluorescence, higher = more signal;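 also: lysate comes from COS7 cells expressing LAP1 and is applied at 0.3 µg/mL; score merges spot fluorescence near 667 nm with signal-to-noise over triplicate slides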
Sam68 (KHDRBS1) = experiment: compounds binding KHDRBS1 protein – biochemical, small-molecule microarray, 635 nm fluorescence, primary screen (AID 1125); details: higher = more signal;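 also: score merges 667 nm channel intensity with signal to noise over triplicate slides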
[7] = test system: Chordin-like protein 2 (CHRDL2); experiment: compounds binding chordin-like 2 – biochemical, small-molecule microarray, 635 nm fluorescence, primary screen (AID 1126); details: fluorescence 635 nm, higher = more signal;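 also: printed compound slides probed with Chrdl2 protein at 4 µg/mL for 1 h at 4 C; score merges 667 nm emission intensity with signal to noise over three replicate slides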
[8] = molecular target: Concanavalin-A (Canavalia ensiformis) (UniProt P02866); experiment: compounds binding concanavalin A lectin – biochemical, small-molecule microarray, Alexa647 label, 635 nm, artefact control for SMM control protein annotation, primary screen (AID 1127); details: ConA-A647 binding fluorescence, higher = more signal;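 also: z combines 667 nm emission intensity with signal-to-noise across three replicate slides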
Concanavalin-A (Canavalia ensiformis), sequence (P02866 whole entry, looked up): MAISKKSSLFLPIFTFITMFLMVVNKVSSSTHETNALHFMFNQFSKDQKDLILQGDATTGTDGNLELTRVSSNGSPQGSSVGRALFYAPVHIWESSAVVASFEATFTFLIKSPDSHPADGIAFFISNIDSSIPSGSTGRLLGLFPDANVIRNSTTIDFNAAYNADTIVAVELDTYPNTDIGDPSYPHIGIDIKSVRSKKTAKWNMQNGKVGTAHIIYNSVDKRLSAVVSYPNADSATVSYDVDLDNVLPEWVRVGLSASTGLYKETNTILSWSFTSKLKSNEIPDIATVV

Albumin (Bos taurus), sequence (P02769 whole entry, looked up): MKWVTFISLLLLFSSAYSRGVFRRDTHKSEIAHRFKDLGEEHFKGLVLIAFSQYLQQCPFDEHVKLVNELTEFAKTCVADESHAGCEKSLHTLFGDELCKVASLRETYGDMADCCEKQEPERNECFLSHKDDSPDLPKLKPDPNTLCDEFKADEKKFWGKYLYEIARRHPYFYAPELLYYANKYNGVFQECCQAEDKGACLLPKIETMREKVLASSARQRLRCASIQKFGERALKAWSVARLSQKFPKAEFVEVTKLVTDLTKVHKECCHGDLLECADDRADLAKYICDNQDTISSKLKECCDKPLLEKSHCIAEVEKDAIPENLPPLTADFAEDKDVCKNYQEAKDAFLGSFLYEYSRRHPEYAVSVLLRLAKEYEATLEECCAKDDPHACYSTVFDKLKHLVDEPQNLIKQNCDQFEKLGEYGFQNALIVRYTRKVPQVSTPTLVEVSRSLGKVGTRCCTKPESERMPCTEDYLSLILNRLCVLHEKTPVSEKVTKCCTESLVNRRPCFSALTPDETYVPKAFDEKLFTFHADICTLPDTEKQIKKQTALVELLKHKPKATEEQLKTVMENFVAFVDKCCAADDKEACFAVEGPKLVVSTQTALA

Structure (SMILES) | composite z-score (Albumin (Bos taurus)) | composite Z-score [1] | composite z-score [2] | composite z-score [3] | composite z-score [4] | composite z-score [5] | composite z-score [6] | composite z-score (Sam68 (KHDRBS1)) | composite z-score [7] | composite z-score [8]
O=C1OCCC/C=C\[C@H]2OC34C=CCN(Cn5nnc6ccccc65)C(=O)[C@H]3N(CCCO)C(=O)[C@@H]4C12 (stereo not given in full) | -1.38 | -0.774 (inactive) | -0.306 | -0.112 | 0.896 | 1.82 | 0.888 | 0.301 | -2.21 | -0.946
COc1ccc(C(O)C2C=CC3C(=O)N(c4ccccc4)C(=O)C3N2Nc2ccccc2)c2ccccc12 (stereo not given) | 0.705 | 0.0542 (inactive) | 0.19 | -0.0528 | 0.522 | 1.97 | 0.0206 | -0.309 | -0.841 | 0.69
CCCCN1CC=CC23O[C@@H]4C=CCCOC(=O)C4[C@H]2C(=O)N(CCCO)[C@@H]3C1=O (stereo not given in full) | -1.13 | -0.941 (inactive) | -0.189 | -0.155 | 0.488 | -0.673 | -0.469 | -0.905 | -0.304 | -1.59
CN1C(=O)C2C=CC(C(O)C=Cc3ccc([N+](=O)[O-])cc3)N(N3CCCCC3)C2C1=O (stereo not given) | 0.933 | 0.693 (inactive) | 1.03 | 0.713 | 0.766 | 2.1 | 1.52 | 1.31 | 0.57 | 1.2
COCCOC(=O)N1C(=O)[C@@]2(c3cc(C#CCCO)ccc31)[C@H](C(=O)NC[C@H](O)c1ccccc1)[C@H]1C(=O)O[C@H](c3ccccc3)[C@H](c3ccccc3)N1[C@@H]2c1ccc(OCCO)cc1 | 0.536 | 0.192 (inactive) | 0.264 | -0.155 | 0.581 | 1.72 | 0.684 | 1.3 | 0.534 | 1.13
CCOC1=C2C(c3ccc(C)cc3)N(S(=O)(=O)c3ccc(C)cc3)CC2n2c(=O)n(-c3ccccc3)c(=O)n2C1 (stereo not given) | 0.495 | 0.193 (inactive) | 0.125 | -0.0276 | 0.639 | 2.65 | 0.91 | 1.35 | 0.339 | 1.14
COc1ccc([Si](C)(C)[C@H]2[C@H](CCO)O[C@@]3(C(=O)N(Cc4cccc(N5C(=O)c6cccc7cccc5c67)c4)c4ccccc43)[C@@H]2C)cc1 | 0.577 | 0.326 (inactive) | -0.122 | -0.148 | 0.23 | 0.856 | 1.42 | 1.13 | -0.27 | 0.863
COc1cc(NN2C(C(O)c3ccccc3)C=CC3C(=O)N(c4ccccc4)C(=O)C32)cc(OC)c1OC (stereo not given) | 0.923 | 0.153 (inactive) | 0.569 | -0.124 | 0.831 | 3.3 | 0.263 | 1.31 | -0.0912 | 0.919
CCCCC(=O)N(Cc1ccccc1F)[C@@H]1CC(C(=O)NCCO)=C[C@H](Oc2c(I)cc(CO)cc2OC)[C@H]1O | -0.823 | -0.685 (inactive) | 0.201 | -0.0128 | 0.521 | 1.54 | 0.44 | 1.3 | 1.5 | 1.19
O=C1O[C@H](c2ccccc2)[C@H](c2ccccc2)N2[C@H]1[C@@H](C(=O)NC[C@H](O)c1ccccc1)[C@]1(C(=O)Nc3ccc(C#CC4(O)CCCCCC4)cc31)[C@H]2c1ccccc1OCCO | 0.574 | 0.228 (inactive) | -0.0694 | 0.0785 | 0.411 | 1.45 | 1.29 | 1.32 | 0.117 | 0.8
[N-]=[N+]=NCc1ccccc1C[C@]1(C(=O)NCc2ccccc2)COC(c2ccc(OCCCO)cc2)=N1 | 0.632 | 0.452 (inactive) | 0.112 | -0.0814 | 0.644 | 1.89 | 0.784 | 1.3 | -0.694 | 0.612
O=C1OCC=C[C@H]2OC34C=CCN(CCN5CCOCC5)C(=O)[C@H]3N(CCCCCCO)C(=O)[C@@H]4[C@@H]12 (stereo not given in full) | 0.509 | -1.05 (inactive) | 0.0208 | -0.104 | 0.688 | 3.1 | 0.55 | 0.274 | 0.158 | 0.0683
CC(=O)N1Cc2ccccc2C[C@@]2(N=C(c3ccc(OCCCO)cc3)O[C@H]2c2ccccc2)C1=O | -0.0471 | 0.0748 (inactive) | 0.22 | 0.139 | 0.709 | 3.18 | 1.24 | 1.3 | 0.611 | 1.17
O=C1O[C@@H](c2ccccc2)[C@@H](c2ccccc2)N2[C@@H](c3ccc(O)cc3)[C@]3(C(=O)Nc4ccc(C#CCCO)cc43)[C@@H](C(=O)N3CCCCCCC3)[C@H]12 | -0.126 | 5.37 (inactive) | 1.3 | 0.612 | 0.766 | 3.26 | 0.991 | 1.16 | 1.43 | 0.884
C=C(CCCC)/C(=C/C[C@@H](OC(=O)c1ccncc1)c1ccc(CO)o1)c1cc(C(=O)OC)ccc1OC | 0.662 | 0.421 (inactive) | 0.0897 | -0.0349 | 0.709 | 1.46 | 0.924 | 1.3 | 0.422 | 1.15
CCOC(=O)C[C@H]1[C@H](OC(=O)c2ccc(C(=O)c3ccccc3)cc2)[C@@H](NC(=O)c2ccc3ccccc3n2)c2cc(OCCCO)ccc2N1C(=O)c1ccc2ccccc2n1 | 0.802 | 0.525 (inactive) | 0.16 | -0.101 | 0.245 | 0.847 | 0.808 | 0.616 | -0.0787 | 0.564
O=C(NCc1ccccc1)[C@@H]1c2ccccc2C(=O)N(Cc2cc(F)cc(C(F)(F)F)c2)[C@H]1c1ccc(CO)cc1 | 0.491 | 0.318 (inactive) | -0.0477 | -0.124 | 0.589 | 1.67 | 0.662 | 1.27 | 0.161 | 0.769

Structure (SMILES) | composite z-score (Albumin (Bos taurus)) | composite Z-score [1] | composite z-score [2] | composite z-score [3] | composite z-score [4] | composite z-score [5] | composite z-score [6] | composite z-score (Sam68 (KHDRBS1)) | composite z-score [7] | composite z-score [8]
COc1ccc([Si](C)(C)[C@H]2[C@H](CCO)O[C@@]3(C(=O)N(Cc4ccccc4)c4ccc(N5C(=O)COc6ccccc65)cc43)[C@@H]2C)cc1 | 0.449 | 0.412 (inactive) | -0.0431 | -0.0552 | 0.443 | 0.69 | 0.11 | -0.101 | -0.516 | 0.211
CC[C@@H]1C=C(C(=O)O)[C@H](c2ccc(C(C)C)cc2)N1S(=O)(=O)c1ccc(C)cc1 | 0.987 | 1.1 (inactive) | 0.42 | 0.346 | 0.796 | 2.85 | 1.63 | 1.3 | -0.557 | 1.21
CCCNC(=O)[C@@]1(C)c2ccccc2C(=O)N(Cc2cc(F)cc(C(F)(F)F)c2)[C@H]1c1ccc(CO)cc1 | 0.695 | 0.373 (inactive) | -0.201 | -0.0569 | 0.587 | 2.24 | -0.337 | -0.0127 | -1.76 | -0.365
CN1C(=O)C2C=CC(C(O)C(C)(C)C)N(Nc3ccccc3)C2C1=O (stereo not given) | 0.494 | 0.914 (inactive) | -0.217 | -0.029 | 0.847 | 2.78 | -0.519 | -0.141 | -0.156 | -0.127
CN1C(=O)C2C=CC(C(O)c3ccc(Br)cc3)N(Nc3ccccc3)C2C1=O (stereo not given) | 0.768 | 0.304 (inactive) | 0.145 | 0.0498 | 0.678 | 0.991 | 0.204 | 0.168 | -0.723 | -0.597
CC(C)NC(=O)[C@@]1(c2ccc([N+](=O)[O-])cc2)CC(=O)N(C(C)C)[C@@H]1c1ccc(CO)cc1 | 0.697 | 0.461 (inactive) | -0.399 | -0.176 | 0.718 | 0.859 | 0.723 | 0.0001 | -1.66 | -0.0183
COc1ccc([Si](C)(C)[C@H]2[C@H](CC(=O)N3Cc4ccccc4C[C@H]3CO)O[C@@]3(C(=O)N(Cc4cccc(I)c4)c4ccccc43)[C@@H]2C)cc1 | -0.481 | 0.58 (inactive) | -0.0947 | -0.125 | 0.784 | -0.0845 | -0.361 | 0.418 | 1.54 | 0.891
COCCOC(=O)N1C(=O)[C@@]2(c3cc(C#CC4(O)CCCCCC4)ccc31)[C@H](c1ccc(O)cc1)N1[C@H](c3ccccc3)[C@H](c3ccccc3)OC(=O)[C@H]1[C@@H]2C(=O)N1CCc2cc(OC)c(OC)cc2C1 | -0.189 | 0.131 (inactive) | -0.239 | -0.197 | 0.859 | 0.288 | 0.347 | 0.0544 | -0.861 | 0.3
COc1ccc([Si](C)(C)[C@@H]2[C@@H](CCO)O[C@]3(C(=O)N(Cc4cccc(N(C=O)c5ccccc5)c4)c4ccccc43)[C@H]2C)cc1 | 0.492 | 0.492 (inactive) | -0.0328 | -0.0876 | 0.457 | 0.46 | -0.206 | 1.32 | -0.179 | 1.1
O=c1cccc(-c2ccc3ccccc3c2)o1 | -1.67 | 0.19 (inactive) | -0.0766 | -0.115 | -0.263 | -0.332 | -0.341 | -0.591 | 0.387 | -0.544
CN(C)CCCC[C@@H]1NC(=O)[C@H]2C[C@@H](C(=O)NCCCCCNC(=O)CS)[C@@H](c3ccc(O)cc3)N2C1=O | 0.74 | 0.157 (inactive) | -0.374 | -0.127 | -0.204 | 0.268 | -0.733 | -1.38 | -0.688 | 0.734
C=C[C@H](OC)[C@@H](OC(=O)Nc1ccc(SC)cc1)c1ccc(OCCO)cc1 | 0.383 | 0.651 (inactive) | -0.15 | -0.0956 | 0.503 | 1.45 | 0.503 | 0.904 | 0.0669 | 0.713
COCCOC(=O)N1C(=O)[C@@]2(c3cc(C#Cc4ccc(OC)cc4)ccc31)[C@H](c1ccc(OCCO)cc1)N1[C@H](c3ccccc3)[C@H](c3ccccc3)OC(=O)[C@H]1[C@@H]2C(=O)N1CCc2cc(OC)c(OC)cc2C1 | -0.536 | 0.343 (inactive) | 0.0194 | -0.0907 | 0.228 | 0.875 | 0.556 | 1.17 | 0.599 | 0.843
COc1ccc(C#Cc2ccc3c(c2)[C@]2(C(=O)N3)[C@H](C(=O)N3CCc4cc(OC)c(OC)cc4C3)[C@H]3C(=O)O[C@H](c4ccccc4)[C@H](c4ccccc4)N3[C@@H]2c2ccc(OCCO)cc2)cc1 | -0.0155 | 0.289 (inactive) | 0.0762 | -0.0859 | 0.136 | 1.19 | 0.351 | 1.24 | 0.523 | 1.07
O=C(NCC(O)CO)[C@@]1(Cc2ccccc2)N=C(c2ccc(OCCCO)cc2)O[C@H]1c1ccccc1 (stereo not given in full) | 0.944 | 0.805 (inactive) | 0.331 | 0.257 | 0.852 | 2.83 | 1.01 | 1.24 | -1.34 | 0.785
CCOC(=O)C1=CC[C@@H](c2ccccc2)N(S(=O)(=O)c2ccc(C)cc2)[C@H]1c1ccc(C#N)cc1 | 0.801 | 0.662 (inactive) | 0.116 | -0.0158 | 0.356 | 1.56 | 0.791 | 1.33 | -1.25 | 1.12
